Our source for the composite z-score and z-score values is PubChem BioAssay.

The test system of assay [1] is PRMT1 (protein arginine N-methyltransferase 1). Description: small molecules binding arginine methyltransferase PRMT1 – biochemical, small-molecule microarray, 635 nm fluorescence, primary screen (AID 1088).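 Also: binding of Prmt1 protein to compounds spotted on small-molecule microarray slides.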 The conditions noted are these: higher = more signal.
Assay [2] can be described thus: growth effects on S. cerevisiae YJM789 – YJM789 clinical isolate, OD600, 24 h, basal, primary screen (AID 1089).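 Also: growth of clinical yeast isolate S. cerevisiae YJM 789 seeded 1000 cells per well; test concentration not given here.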 The conditions noted are these: higher = more signal, called active from +8 up or from −8 down.
Assay [3] in a line: S. pombe growth modifiers, basal conditions – strain 972, OD600, 24 h, no modulator, primary screen (AID 1090).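 Also: basal condition with compound alone and no growth modifier present; test concentration not given here.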 The following applies: S. pombe 972 growth, higher = more signal, called active from +8 up or from −8 down.
Assay [4] can be described thus: budding yeast growth modifiers under rapamycin – strain BY4716, OD600, 96 h, primary screen (AID 1091). Also: test concentration not given here. The following applies: S. cerevisiae BY4716 + rapamycin, higher = more signal, called active from +8 up or from −8 down.
The target in assay [5] is Torsin-1A-interacting protein 2 (Homo sapiens) (UniProt Q8NFQ8). Description: small molecules binding lysate-expressed LULL1 – cell lysate, human LULL1 lysate, 635/667 nm fluorescence, primary screen (AID 1092).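 Also: probe is lysate of COS7 cells overexpressing human LULL1; score merges per-feature 667 nm fluorescence with signal-to-noise.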 The following applies: small-molecule microarray, hLULL1 lysate binding, 635 nm fluorescence; higher = more signal.
Torsin-1A-interacting protein 2 (Homo sapiens), sequence (Q8NFQ8 whole entry, looked up): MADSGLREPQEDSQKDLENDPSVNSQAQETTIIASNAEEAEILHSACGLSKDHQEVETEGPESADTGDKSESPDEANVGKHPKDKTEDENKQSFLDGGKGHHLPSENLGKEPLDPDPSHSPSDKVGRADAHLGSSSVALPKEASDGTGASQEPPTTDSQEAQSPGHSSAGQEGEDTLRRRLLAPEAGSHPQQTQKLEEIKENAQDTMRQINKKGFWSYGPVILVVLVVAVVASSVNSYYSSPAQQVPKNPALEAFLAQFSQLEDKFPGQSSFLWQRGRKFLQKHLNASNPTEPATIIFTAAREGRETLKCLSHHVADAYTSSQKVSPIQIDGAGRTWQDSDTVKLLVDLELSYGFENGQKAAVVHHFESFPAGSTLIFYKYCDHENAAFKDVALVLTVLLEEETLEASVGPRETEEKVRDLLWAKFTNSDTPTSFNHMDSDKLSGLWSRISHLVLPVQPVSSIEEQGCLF
The nature of assay [6]: optical density change of DRC41 E. coli – strain DRC41, OD650, 24 h, E. coli filamentation project, primary screen (AID 1093).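 Also: MC1000 strain lacking acrAB efflux and sulA so SOS filamentation is blocked; test concentration not given here.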 The conditions noted are these: E. coli DRC41 growth, higher = more signal, called active from +8 up or from −8 down.
Assay [7] can be described thus: probe aLefty2 binding to arrayed compounds – biochemical, biotinylated probe, 635/667 nm fluorescence, primary screen (AID 1094).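 Also: score merges spot fluorescence near 667 nm with spot signal-to-noise ratio.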 The following applies: small-molecule microarray, higher = more signal.
Assay [8] relates to Noggin (protein binding on small-molecule microarray). Description: small molecules binding Noggin protein – biochemical, 635/667 nm fluorescence, primary screen (AID 1095).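 Also: score merges 667 nm feature fluorescence with signal to noise over triplicate slides.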 The conditions noted are these: 635 nm fluorescence, higher = more signal.
Assay [9] addresses Neurogenic locus notch homolog protein 3 (Homo sapiens) (UniProt Q9UM47). Description: small molecules binding NOTCH3 protein – biochemical, 635/667 nm fluorescence, primary screen (AID 1096). The conditions noted are these: small-molecule microarray, 635 nm fluorescence, higher = more signal.
Assay [10] is described as follows: probe aEGFR binding to arrayed compounds – biochemical, biotinylated probe, 635/667 nm fluorescence, primary screen (AID 1097).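 Also: probe is a biotinylated anti-EGFR antibody binding compounds printed on slides; score combines fluorescence near 667 nm and signal to noise of each spot.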 The conditions noted are these: small-molecule microarray, higher = more signal.
Assay [11] deals with Plasmodium falciparum Sir2 (PF13_0152, Sir2A). Description: Plasmodium falciparum Sir2A binding compounds – biochemical, small-molecule microarray, 635 nm fluorescence, primary screen (AID 1098).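 Also: score merges spot fluorescence intensity with its signal-to-noise ratio.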 The following applies: fluorescence 635 nm, higher = more signal.
The nature of assay [12]: probe aDKK1 binding to arrayed compounds – biochemical, biotinylated probe, 635/667 nm fluorescence, primary screen (AID 1099).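 Also: score merges 667nm spot fluorescence with signal to noise across triplicate slides; reference of the scale not given here.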 The following applies: small-molecule microarray, higher = more signal.
Assay [13] can be described thus: probe aCHRDL2 binding to arrayed compounds – biochemical, biotinylated probe, 635/667 nm fluorescence, primary screen (AID 1100). The conditions noted are these: small-molecule microarray, higher = more signal.
Assay [14] in a line: change in splice reporter luminescence, either direction, cell-based, HEK293, spliceosome inhibition project, primary screen (AID 1101).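 Also: HEK293 cells carrying a splicing-competent luciferase reporter gene; test concentration not given here.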 The conditions noted are these: HEK293 splicing luciferase reporter, 24 h, higher = more signal, called active from +8 up or from −8 down. Background: A reporter such as luciferase makes a cellular process visible.
For assay [15], the target named is Fibroblast growth factor 10 (Homo sapiens) (UniProt O15520). Description: compounds binding fibroblast growth factor 10 – biochemical, small-molecule microarray, 635 nm fluorescence, primary screen (AID 1102). The conditions noted are these: FGF10 binding, fluorescence 635 nm, higher = more signal.
Fibroblast growth factor 10 (Homo sapiens), sequence (O15520 whole entry, looked up): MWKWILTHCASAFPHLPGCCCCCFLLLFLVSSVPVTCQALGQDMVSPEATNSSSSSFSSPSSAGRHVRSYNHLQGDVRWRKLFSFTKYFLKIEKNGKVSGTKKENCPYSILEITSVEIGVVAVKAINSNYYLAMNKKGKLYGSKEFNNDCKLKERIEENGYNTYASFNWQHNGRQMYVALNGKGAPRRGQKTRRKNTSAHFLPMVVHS
Assay [16] deals with glycogen synthase kinase-3 (GSK3A per assay name; protocol says GSK3B). Description: compounds binding glycogen synthase kinase-3 – biochemical, small-molecule microarray, 635 nm fluorescence, GSK3A, primary screen (AID 1103). Also: the record names both GSK3A and GSK3B. The conditions noted are these: fluorescence 635 nm, higher = more signal.
The target in assay [17] is Epidermal growth factor receptor (Homo sapiens) (UniProt P00533). Description: compounds binding epidermal growth factor receptor – biochemical, small-molecule microarray, 635 nm fluorescence, primary screen (AID 1104).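 Also: score merges 667 nm emission intensity with spot signal to noise over triplicate slides.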 The following applies: EGFR binding, higher = more signal.
Epidermal growth factor receptor (Homo sapiens), sequence (P00533 whole entry, looked up): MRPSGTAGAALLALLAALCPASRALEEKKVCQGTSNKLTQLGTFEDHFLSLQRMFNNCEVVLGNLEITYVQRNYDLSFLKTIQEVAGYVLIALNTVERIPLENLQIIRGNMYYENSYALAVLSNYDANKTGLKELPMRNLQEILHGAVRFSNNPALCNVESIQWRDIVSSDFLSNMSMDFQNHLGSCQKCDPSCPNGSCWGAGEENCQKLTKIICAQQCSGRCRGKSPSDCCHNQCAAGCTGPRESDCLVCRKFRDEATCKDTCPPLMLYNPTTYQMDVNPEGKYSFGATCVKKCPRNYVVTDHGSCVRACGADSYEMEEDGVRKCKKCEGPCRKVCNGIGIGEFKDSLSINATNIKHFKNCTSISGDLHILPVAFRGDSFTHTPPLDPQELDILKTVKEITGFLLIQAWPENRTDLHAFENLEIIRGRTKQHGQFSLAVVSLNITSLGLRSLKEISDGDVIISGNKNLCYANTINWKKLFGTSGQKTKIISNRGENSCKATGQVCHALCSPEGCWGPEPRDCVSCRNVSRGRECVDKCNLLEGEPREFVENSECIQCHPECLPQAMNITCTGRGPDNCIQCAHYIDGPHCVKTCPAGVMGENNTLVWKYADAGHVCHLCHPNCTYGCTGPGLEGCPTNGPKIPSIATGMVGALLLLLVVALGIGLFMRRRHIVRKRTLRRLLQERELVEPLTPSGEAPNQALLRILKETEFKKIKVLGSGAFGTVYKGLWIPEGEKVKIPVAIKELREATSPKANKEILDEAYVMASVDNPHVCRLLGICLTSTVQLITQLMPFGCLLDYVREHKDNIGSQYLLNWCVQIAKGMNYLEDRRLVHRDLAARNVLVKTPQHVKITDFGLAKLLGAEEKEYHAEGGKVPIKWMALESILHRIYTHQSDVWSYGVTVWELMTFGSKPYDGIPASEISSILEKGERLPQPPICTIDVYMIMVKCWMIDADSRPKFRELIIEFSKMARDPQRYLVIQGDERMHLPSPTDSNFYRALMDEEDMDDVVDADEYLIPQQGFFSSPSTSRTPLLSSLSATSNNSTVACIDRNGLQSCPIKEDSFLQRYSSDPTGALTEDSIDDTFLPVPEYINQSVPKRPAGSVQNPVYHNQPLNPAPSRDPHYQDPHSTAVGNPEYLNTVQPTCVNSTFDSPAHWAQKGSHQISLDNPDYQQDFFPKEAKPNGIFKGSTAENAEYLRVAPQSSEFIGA
The target of assay [18] is Follistatin-related protein 3 (Homo sapiens) (UniProt O95633). Description: compounds binding follistatin-related protein 3 – biochemical, small-molecule microarray, 635 nm fluorescence, primary screen (AID 1105).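 Also: score merges emission near 667 nm and signal to noise per printed spot across three slides.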 The following applies: FSTL3 binding, higher = more signal.
Follistatin-related protein 3 (Homo sapiens), sequence (O95633 whole entry, looked up): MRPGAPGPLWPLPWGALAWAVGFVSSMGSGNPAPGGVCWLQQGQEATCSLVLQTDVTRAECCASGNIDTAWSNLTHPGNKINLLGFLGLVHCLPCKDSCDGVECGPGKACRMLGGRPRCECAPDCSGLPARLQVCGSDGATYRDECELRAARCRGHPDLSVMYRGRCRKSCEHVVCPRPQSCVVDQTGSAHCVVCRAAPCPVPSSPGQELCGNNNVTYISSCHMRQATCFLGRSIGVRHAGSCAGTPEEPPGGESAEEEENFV
In assay [19] the target is Dickkopf-related protein 1 (Homo sapiens) (UniProt O94907). Description: small molecules binding DKK1 protein – biochemical, small-molecule microarray, 635 nm fluorescence scan, primary screen (AID 1106).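 Also: score merges emission near 667 nm with signal to noise over three replicate slides.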 The following applies: higher = more signal.
Dickkopf-related protein 1 (Homo sapiens), sequence (O94907 whole entry, looked up): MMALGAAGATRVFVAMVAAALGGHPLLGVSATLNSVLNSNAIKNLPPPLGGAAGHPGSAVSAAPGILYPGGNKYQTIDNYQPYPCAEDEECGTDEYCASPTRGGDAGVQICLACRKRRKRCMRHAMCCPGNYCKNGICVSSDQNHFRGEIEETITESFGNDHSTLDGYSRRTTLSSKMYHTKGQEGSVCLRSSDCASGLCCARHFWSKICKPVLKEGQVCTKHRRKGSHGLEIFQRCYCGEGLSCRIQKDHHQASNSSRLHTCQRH
The test system of assay [20] is Inhibin beta A chain (activin A). Description: small molecules binding activin A – biochemical, small-molecule microarray, 635 nm fluorescence scan, primary screen (AID 1107).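 Also: mouse activin A protein probed at 4.33 µg/mL on printed slides; score merges bound-protein fluorescence near 667 nm with spot signal-to-noise.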 The following applies: INHBA, higher = more signal.

Active and inactive are the calls of the source.

Neurogenic locus notch homolog protein 3 (Homo sapiens), sequence (Q9UM47 whole entry, looked up): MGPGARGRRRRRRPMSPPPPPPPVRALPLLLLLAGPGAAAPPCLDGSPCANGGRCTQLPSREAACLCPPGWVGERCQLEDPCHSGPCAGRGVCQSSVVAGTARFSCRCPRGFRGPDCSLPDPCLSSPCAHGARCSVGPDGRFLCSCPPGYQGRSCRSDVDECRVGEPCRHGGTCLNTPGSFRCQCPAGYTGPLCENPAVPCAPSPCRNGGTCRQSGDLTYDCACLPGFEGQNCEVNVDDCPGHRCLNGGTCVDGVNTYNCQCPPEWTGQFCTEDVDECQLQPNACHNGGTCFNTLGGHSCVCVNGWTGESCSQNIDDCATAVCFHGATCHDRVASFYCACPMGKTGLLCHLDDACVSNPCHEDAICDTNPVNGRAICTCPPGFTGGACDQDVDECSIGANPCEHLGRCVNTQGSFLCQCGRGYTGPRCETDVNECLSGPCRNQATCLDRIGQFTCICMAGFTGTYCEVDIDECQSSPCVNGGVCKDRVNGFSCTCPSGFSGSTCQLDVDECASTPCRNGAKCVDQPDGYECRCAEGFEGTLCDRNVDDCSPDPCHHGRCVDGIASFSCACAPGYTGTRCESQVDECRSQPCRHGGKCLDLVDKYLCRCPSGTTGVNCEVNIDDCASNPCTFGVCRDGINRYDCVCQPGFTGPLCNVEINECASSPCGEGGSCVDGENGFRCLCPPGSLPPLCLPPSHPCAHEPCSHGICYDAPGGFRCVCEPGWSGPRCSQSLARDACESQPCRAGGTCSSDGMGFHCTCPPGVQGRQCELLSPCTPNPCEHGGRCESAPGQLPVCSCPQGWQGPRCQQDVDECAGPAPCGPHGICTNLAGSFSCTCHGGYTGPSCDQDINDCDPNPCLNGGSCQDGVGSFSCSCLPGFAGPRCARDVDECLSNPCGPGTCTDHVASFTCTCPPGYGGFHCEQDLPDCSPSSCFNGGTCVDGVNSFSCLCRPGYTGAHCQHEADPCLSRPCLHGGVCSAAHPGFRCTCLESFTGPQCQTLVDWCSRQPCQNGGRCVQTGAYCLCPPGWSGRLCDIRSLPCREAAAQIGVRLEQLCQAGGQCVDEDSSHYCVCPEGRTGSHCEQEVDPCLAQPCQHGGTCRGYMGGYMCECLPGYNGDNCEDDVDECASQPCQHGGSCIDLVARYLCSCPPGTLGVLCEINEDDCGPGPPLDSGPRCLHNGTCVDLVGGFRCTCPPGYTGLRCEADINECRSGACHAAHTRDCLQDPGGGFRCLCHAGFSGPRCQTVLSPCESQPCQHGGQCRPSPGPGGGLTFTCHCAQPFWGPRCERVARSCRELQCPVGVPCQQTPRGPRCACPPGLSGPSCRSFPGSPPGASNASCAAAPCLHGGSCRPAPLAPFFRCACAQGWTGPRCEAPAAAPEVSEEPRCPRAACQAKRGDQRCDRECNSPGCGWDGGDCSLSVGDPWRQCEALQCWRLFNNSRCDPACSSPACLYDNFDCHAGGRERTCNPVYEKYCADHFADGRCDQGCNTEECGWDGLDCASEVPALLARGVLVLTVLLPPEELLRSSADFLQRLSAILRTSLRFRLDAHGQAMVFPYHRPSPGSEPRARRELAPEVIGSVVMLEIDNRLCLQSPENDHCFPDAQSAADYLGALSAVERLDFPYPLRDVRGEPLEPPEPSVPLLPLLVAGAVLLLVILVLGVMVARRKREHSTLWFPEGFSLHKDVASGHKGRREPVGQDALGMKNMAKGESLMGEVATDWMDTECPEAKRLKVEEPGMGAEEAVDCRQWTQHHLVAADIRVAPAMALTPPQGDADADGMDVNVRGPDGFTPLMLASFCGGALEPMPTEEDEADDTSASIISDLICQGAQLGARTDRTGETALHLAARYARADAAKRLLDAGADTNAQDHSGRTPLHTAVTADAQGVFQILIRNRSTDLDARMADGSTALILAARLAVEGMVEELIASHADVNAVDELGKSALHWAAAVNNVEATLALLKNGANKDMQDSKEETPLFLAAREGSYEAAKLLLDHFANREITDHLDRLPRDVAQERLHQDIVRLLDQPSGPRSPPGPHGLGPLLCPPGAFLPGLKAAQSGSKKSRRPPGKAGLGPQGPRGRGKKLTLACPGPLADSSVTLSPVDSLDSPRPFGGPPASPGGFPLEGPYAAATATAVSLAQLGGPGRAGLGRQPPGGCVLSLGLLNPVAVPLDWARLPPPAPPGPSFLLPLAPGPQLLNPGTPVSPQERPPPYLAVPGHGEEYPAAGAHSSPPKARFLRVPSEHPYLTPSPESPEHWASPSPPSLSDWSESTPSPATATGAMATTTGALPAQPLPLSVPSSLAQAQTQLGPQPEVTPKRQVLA

As to `CC[C@@H]1C=C(C(=O)O)[C@H](c2ccccc2)N1S(=O)(=O)c1ccc([N+](=O)[O-])cc1`, the composite z-score is 0.372 in assay [1]; 3.38 in [5]; 0.0634 in [7]; -0.297 in assay [8]; 0.481 in assay [9]; 0.0276 in assay [10]. Moreover, the composite z-score is 0.956 in assay [11]; -0.255 in [12]; 0.887 in [13]; 0.0734 in [15]; 1.16 in assay [16]; -0.314 in assay [17]. Also, the figures for the composite z-score in assay [18], in assay [19] and in [20] were 0.0657, -0.538 and 0.781, respectively. For the same compound, the z-score is 0.308 (inactive) in assay [2]; -0.434 (inactive) in [3]; 0.632 (inactive) in assay [4]; -1.86 (inactive) in [6]; -0.812 (inactive) in assay [14].
In the case of `COc1ccc([Si](C)(C)[C@H]2[C@H](CC(=O)N(CCO)Cc3ccccc3)O[C@@]3(C(=O)N(C)c4ccccc43)[C@@H]2C)cc1`, the composite z-score in assay [1] was 1.31; in assay [5] it was 1.93; in assay [7] it was -0.186; in assay [8], 1.72; in [9], 1.11; in assay [10], -0.0987. Also, the composite z-score was 0.624 in [11]; -0.29 in [12]; -0.519 in [13]; 1.19 in [15]; 0.25 in assay [16]; 0.631 in assay [17]. Also, the composite z-score is 0.996 in assay [18], 1.05 in [19] and 0.92 in assay [20]. Besides, the z-score in assay [2] is -1.98 (inactive); in assay [3] it was -1.24 (inactive); in assay [4], -0.712 (inactive); in assay [6], 1.41 (inactive); in [14], -1.44 (inactive).
Take `COc1ccc(-c2cc3c(c(-c4ccccc4)n2)[Si](C(C)C)(C(C)C)O[C@H]3c2ccccc2)cn1`: the composite z-score in [1] was 1.11; in [5], 0.965; in assay [7] it was -0.132; in assay [8] it was 0.47; in assay [9] it was 0.596; in assay [10], 0.0215. Besides, the composite z-score in [11] is -0.309; in assay [12], -0.0513; in [13], -0.131; in assay [15], 0.22; in [16], 0.176; in assay [17] it was 0.0928. For the same compound, the composite z-score in [18] was 0.352; in assay [19], 0.0263; in [20], 0.605. Besides, the z-score in assay [2] is -0.136 (inactive); in assay [3] it was -0.572 (inactive); in assay [4], -0.0946 (inactive); in assay [6], -1.03 (inactive); in assay [14], 0.96 (inactive).
In the case of `C=CCc1cccc([C@@H]2[C@@H](C)CC[C@H]3C(=O)N4[C@H](c5cccc(CC=C)c5)[C@@H](C)CC[C@H]4C(=O)N23)c1`, the composite z-score is 0.592 in [1]; 0.785 in [5]; 0.0163 in assay [7]; 0.432 in assay [8]; 0.671 in assay [9]; -0.124 in [10]. For the same compound, the composite z-score was 0.725 in assay [11]; -0.0603 in assay [12]; 0.175 in assay [13]; 0.756 in [15]; 0.365 in assay [16]; 0.654 in [17]. Further, the composite z-score is 0.831 in assay [18], 0.666 in [19] and 1.67 in assay [20]. The z-score in assay [2] was -0.988 (inactive); in assay [3], 0.0313 (inactive); in [4] it was 6.6 (inactive); in [6] it was 0.533 (inactive); in assay [14], -1.34 (inactive).
Consider `CCCCCCc1nc(-c2cc(C)c(OC)c(C)c2)cc2c1[Si](C(C)C)(C(C)C)O[C@H]2c1ccccc1`, for which the composite z-score is -0.118 in assay [1]; -0.685 in assay [5]; -0.107 in [7]; -0.346 in [8]; -0.496 in assay [9]; -0.168 in assay [10]. The composite z-score in assay [11] is -0.717; in assay [12], -0.268; in [13] it was 0.122; in assay [15], -0.915; in assay [16], -0.849; in assay [17], -0.394. Besides, the values for the composite z-score in assay [18], in assay [19] and in assay [20] were -0.677, -0.302 and 0.621, respectively. The z-score in [2] is 0.955 (inactive); in assay [3] it was 0.659 (inactive); in assay [4] it was -0.558 (inactive); in [6], -0.54 (inactive); in assay [14], 0.399 (inactive).
